We go through 3 molecules from PubChem BioAssay (NCATS).

For assay [1], the target named is Cytochrome P450 1A2 (Homo sapiens) (UniProt P05177). The assay can be described thus: p450-cyp1a2 (AID 410; calls by dose curve; further: potency means the concentration at half of the fitted maximal effect). To be noted: recombinant CYP1A2, luciferin-ME demethylation, luminescence; series mostly up to 57 µM. The method, boiled down:
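20nM CYP1A2, 100uM Luciferin-ME (=Km), 100mM KPO4; cpd 10 min RT; +NADPH regen, 60 min RT; stop/detect 20 min; luminescence. Normalized to furafylline 57 uM = full inhibition.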

Assay [2] has as its target Glucocorticoid receptor (Homo sapiens) (UniProt P04150). Put plainly: GR-EFC Redistribution (AID 451; calls by dose curve; further: potency means the concentration at half of the fitted maximal effect). Conditions: CHO-K1 GR-EFC translocation, beta-gal luminescence, 2 h. The essentials: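 CHO-K1 cells stably expressing nuclear-localized β-gal enzyme acceptor and GR fused C-terminally to the enzyme donor fragment; ligand-driven nuclear translocation restores β-gal by complementation. Compounds titrated up to 46 uM final, 2 h at 37 °C; luminescence read.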

In assay [3] the target is Mitogen-activated protein kinase 10 (Mus musculus) (UniProt Q61831). The assay can be described thus: JNK3 AlphaScreen Assay (AID 530; active means well fitted curve in either direction with a large enough effect, not every such curve was filed as active;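 further: kinase came from lysate of stimulated human HepG2 cells; signal reports phosphorylation of biotinylated GST-cJun 1-79 at Ser73 with 10 µM ATP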). To be noted: JNK3 lysate, c-Jun phosphorylation; series mostly up to 57.1 µM. The method, boiled down:
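Biotinylated GST-cJun(1-79) served as substrate for JNK3 in HepG2 lysates stimulated with IL-1beta and TNF-alpha. ATP was 10 uM final, pH 7.6. Ser73 phosphorylation was quantified by AlphaScreen (680 nm excitation).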
Background: Bead proximity is the source of the signal in Alpha formats.

Assay [4] addresses 3',5'-cyclic-AMP phosphodiesterase 4B (Homo sapiens) (UniProt Q07343). The assay can be described thus: qHTS Assay for Inhibitors of PDE-IV (AID 607; active means well fitted activation curve with a large enough effect in the main read-out, with a control signal flat, not every such curve was filed as active). Conditions: HEK293 ACTOne CNG channel cells, membrane potential fluorescence; series mostly up to 22.9 µM. The method, boiled down:
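Cell-based read-out of cAMP via a modified cyclic nucleotide-gated channel and membrane potential dye (535/590 nm) in HEK293 cells expressing PDE4 endogenously. Compounds tested up to 22.9 uM final; 100 uM RO 20-1724 reference.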

In assay [5] the target is Guanine nucleotide-binding protein G(i) subunit alpha-1 (Homo sapiens) (UniProt P63096). Put plainly: qHTS Assay for Inhibitors of RGS12 GoLoco Motif Activity (Green Fluorophore) (AID 879).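 Further: negative values mean loss of peptide binding seen as reduced polarization.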 Conditions: Galphai1/FITC-RGS12 GoLoco peptide, fluorescence polarization; series mostly up to 57.1 µM. The essentials: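 A drop in FITC polarization marked displacement of the FITC-tagged RGS12 GoLoco peptide (10 nM) from Gαi1 (50 nM). Compounds were incubated 10 min at room temperature in Tris pH 7.5 buffer containing 150 mM NaCl, 0.1 mM GDP and 0.05% NP40; unlabeled peptide titration served as control.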

For assay [6], the target named is Cytochrome P450 2D6 (Homo sapiens) (UniProt P10635). The assay can be described thus: qHTS Assay for Inhibitors and Substrates of Cytochrome P450 2D6 (AID 891). Further: potency means the concentration at half of the fitted maximal effect; nearly all actives have a fitted effect of over 60% in size. Conditions: recombinant CYP2D6, luciferin-ME EGE luminescence; series mostly up to 57.1 µM. The essentials: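 Luminescent read-out of luciferin formed by 5 nM human CYP2D6 demethylating 30 uM Luciferin-ME EGE (Km level) over 60 min at room temperature after NADPH regeneration addition. Data normalized to full inhibition by 1.43 uM quinidine.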
Cytochrome P450 2D6 (Homo sapiens), sequence (P10635 whole entry, looked up): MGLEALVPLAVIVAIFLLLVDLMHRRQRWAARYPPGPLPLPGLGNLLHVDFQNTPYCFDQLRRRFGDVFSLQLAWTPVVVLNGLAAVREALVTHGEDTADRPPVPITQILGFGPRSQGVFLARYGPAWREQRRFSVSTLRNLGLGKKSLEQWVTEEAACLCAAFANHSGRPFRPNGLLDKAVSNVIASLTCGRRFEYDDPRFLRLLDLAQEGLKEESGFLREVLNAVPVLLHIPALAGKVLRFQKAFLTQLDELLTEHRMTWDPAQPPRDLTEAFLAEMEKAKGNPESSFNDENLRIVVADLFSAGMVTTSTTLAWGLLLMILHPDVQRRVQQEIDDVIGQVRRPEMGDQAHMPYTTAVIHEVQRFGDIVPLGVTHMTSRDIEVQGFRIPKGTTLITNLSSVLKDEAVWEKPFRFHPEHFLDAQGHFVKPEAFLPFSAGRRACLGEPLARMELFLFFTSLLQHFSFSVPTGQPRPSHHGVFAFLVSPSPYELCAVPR
(In general: qHTS replaces the single test concentration by a dilution series.)

Assay [7] can be described thus: qHTS Assay for Identification of Small Molecule Antagonists for NFkB Signaling Pathway (AID 895; active means well fitted inhibition curve with a large enough effect in the signal ratio, with a control signal flat, not every such curve was filed as active; the % refers to the signal ratio). Conditions: NFkB beta-lactamase reporter cells, FRET ratio 460/530; series mostly up to 38.3 µM. The method, boiled down:
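NFkB-bla ME-180 cervical carcinoma cells with beta-lactamase reporter under NFkB response element; compounds added, then TNF alpha at 10 pM final (EC50), 5 h at 37 C. LiveBLAzer substrate 2 h, room temperature; emission 460/530 nm at 405 nm excitation.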

Assay [8] in a line: qHTS Assay for Identification of Small Molecule Agonists for Thrombopoietin (TPO) Signaling Pathway (AID 917). Conditions: TPO signaling pathway reporter cells, agonist qHTS; series mostly up to 38.5 µM. The method, boiled down:
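Cell-based luciferase reporter screen. Mouse Ba/F3 line stably expressing human TPO receptor; IL-3 removed overnight before plating. Co-treatment with compound and EC50 TPO (26 pM), 24 hrs at 37 C, then luminescence.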

The target of assay [9] is Muscarinic acetylcholine receptor M1 (Rattus norvegicus) (UniProt P08482). The assay can be described thus: qHTS Assay for Antagonists of Acetylcholine Muscarinic M1 Receptor: Kinetic Measurement of Intracellular Calcium Response (AID 943). Further: potency means the concentration at half of the fitted maximal effect; nearly all actives have a fitted effect of over 75% in size. To be noted: M1-expressing cells, kinetic intracellular calcium fluorescence; series mostly up to 35.3 µM. The essentials:
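Read-out: peak over basal Fluo-4 fluorescence, kinetic at 1 Hz for 4 min after EC80 carbachol (100 nM final). Rat M1-CHO cells, dye loaded 1 h at 37C, compound added 10 min before agonist.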

For assay [10] the target is unchanged. Put plainly: qHTS Assay for Antagonists of Acetylcholine Muscarinic M1 Receptor: Measurement of IP-One Response (AID 944). Further: potency means the concentration at half of the fitted maximal effect; nearly all actives have a fitted effect of over 75% in size. Conditions: CHO-M1 cells, IP-One HTRF, antagonist mode; series mostly up to 46.1 µM. The method, boiled down: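 Read-out: HTRF competition between d2-IP1 and Eu-cryptate anti-IP1 antibody, emission 620 and 665 nm. Stimulus was carbachol, EC80 (200 nM), for 30 min in M1-CHO cells (rat receptor), after 10 min compound pre-treatment.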

The target in assay [11] is Pyruvate kinase (Leishmania mexicana) (UniProt Q27686). Put plainly: qHTS Validation Assay for Inhibitors of Leishmania Mexicana Pyruvate Kinase (AID 945). To be noted: purified L. mexicana pyruvate kinase, enzyme activity, E451W mutant enzyme; series mostly up to 57.5 µM. The essentials:
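The enzyme is a highly purified E451W mutant of LmPYK used at 0.2 nM. It converts 0.5 mM PEP and 0.1 mM ADP over 1 h at room temperature; product ATP is quantified by luciferase luminescence relative to DMSO controls.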

For assay [12], the target named is Pyruvate kinase PKM (Homo sapiens) (UniProt P14618). Put plainly: qHTS Assay for Activators of Human Muscle Pyruvate Kinase (AID 954; active means well fitted curve in the direction sought with a large enough effect, not every such curve was filed as active). Conditions: purified human muscle pyruvate kinase, luciferase-coupled luminescence, 1 h; series mostly up to 57.5 µM. The method, boiled down:
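ATP production by PKM2 detected via luciferase luminescence after 1 h room-temperature reaction (0.1 nM enzyme, PEP at Km 0.5 mM, ADP 0.1 mM, pH 7.2 imidazole buffer). Inhibition scaled to no-enzyme control; activation referenced to 0.3 nM enzyme wells.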

For assay [13], the target named is Alpha-galactosidase (Coffea arabica) (UniProt Q42656). The assay can be described thus: Counterscreen for Glucocerebrosidase Inhibitors: qHTS Assay for Coffee Bean alpha-Galactosidase at pH 4.5 (AID 957). Conditions: purified coffee bean alpha-galactosidase, fluorogenic substrate; series mostly up to 76.9 µM. The method, boiled down:
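Fluorogenic read-out: 4-methylumbelliferone at Ex 365/Em 440 nm after NaOH/glycine stop (pH 10). Enzyme 2 nM, 4-MU-alpha-galactoside 80 uM, citrate buffer pH 4.5, 20 min RT; normalized to no-enzyme and enzyme controls.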
For orientation: Counterscreens check selectivity or assay interference.

Assay [14] has as its target Alpha-galactosidase A (Homo sapiens) (UniProt P06280). The assay can be described thus: Counterscreen for Glucocerebrosidase Inhibitors: qHTS Assay for Human alpha-Galactosidase at pH 4.5 (AID 992). To be noted: purified enzyme, fluorogenic substrate; series mostly up to 76.9 µM. The method, boiled down: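 Fluorogenic 1536-well qHTS at pH 4.5 (citrate, Tween-20): 2 nM enzyme, 80 uM 4-MU-alpha-galactoside, 20 min room temperature, NaOH/glycine stop. Titration 0.7 nM to 77 uM, data normalized to no-enzyme and full-activity controls, Hill-fitted AC50.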

The target in assay [15] is alpha-glucosidase (Oryza sativa, rice) (UniProt Q653V4). The assay can be described thus: Counterscreen for Glucocerebrosidase Inhibitors: qHTS Assay for Rice alpha-Glucosidase at pH 5.0 (AID 997). Conditions: rice alpha-glucosidase enzyme activity; series mostly up to 76.9 µM. The essentials:
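Endpoint fluorogenic assay at pH 5.0: compounds (0.7 nM to 77 uM) titrated against 4 nM rice enzyme and 400 uM 4-MU-alpha-glucoside for 20 min at room temperature; NaOH/glycine stop, read ex 365/em 440 nm, Hill-fitted AC50.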

Assay [16] deals with Ubiquitin carboxyl-terminal hydrolase 1 (Homo sapiens) (UniProt O94782). Put plainly: Inhibitors of USP1/UAF1: Pilot qHTS (AID 504865).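 Further: rhodamine fluorescence freed from ubiquitin-rhodamine substrate followed over time; top concentration of the series differs between compounds; nearly all actives have a fitted effect of over 35% in size.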 Conditions: purified USP1/UAF1, Ub-rhodamine cleavage fluorescence; series mostly up to 114 µM. The essentials:
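In 50mM HEPES pH 7.8 containing 0.5mM EDTA, 1mM TCEP, 0.1 mg/ml BSA and 0.01% Tween-20, 1nM USP1/UAF1 is exposed to compound for 15 min, then Ub-Rho (150nM final) is added and fluorescence is read over time.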

In assay [17] the target is DNA dC->dU-editing enzyme APOBEC-3G (Homo sapiens) (UniProt Q9HC16). The assay can be described thus: qHTS for inhibitors of Vif-A3G interactions: Validation (AID 588379). To be noted: Vif-A3G protein interaction assay; series mostly up to 46.1 µM. The essentials: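 Yellow fluorescence (Ex 488, Em 500-530) of Vif-coexpressing HeLa A3G-eYFP cells, scanned by Acumen cytometer, reports blocked A3G degradation. Cells plated at 700/well overnight at 37 deg C before compound addition, then a further overnight compound incubation at 37 deg C.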

The target of the next assay is Furin (Homo sapiens) (UniProt P09958). Put plainly: Furin counterscreen qHTS for Zika virus inhibitors (AID 1347149).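 Further: purified recombinant full-length human furin enzyme at 5 nM; fluorescence gain from furin cutting a BOC-RVRR-AMC peptide substrate over 15 min; top concentration of the series differs between compounds; nearly all actives have a fitted effect of over 70% in size.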 To be noted: furin enzymatic counterscreen, fluorogenic substrate; series mostly up to 57.5 µM. The method, boiled down: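 Counterscreen measures cleavage of 2 microM BOC-RVRR-AMC, below its ~15 microM Km, by 5 nM full-length human furin at pH 7.0 after a 15-min compound preincubation. Inhibition derives from the 15-min fluorescence increase at 37C.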

The nature of assay [18]: Vero cells viability qHTS for Zika virus inhibitors (AID 1347167). To be noted: cytotoxicity counter-screen (Zika); series mostly up to 45.9 µM. The essentials: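 To flag cytotoxic protease inhibitors, viability is measured by ATP-dependent luminescence (CellTiter Glo) after cells attached overnight receive compound for 24 to 48 hours in DMEM with 4% FBS.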
Assay [19] concerns the target Cytochrome P450 3A4 (Homo sapiens) (UniProt P08684). The assay can be described thus: qHTS Assay for Activators of Cytochrome P450 3A4 (AID 885). Further: nearly all actives have a fitted effect of over 65% in size. Conditions: recombinant CYP3A4, Luciferin-PPXE luminescence, 60 min; series mostly up to 57.1 µM. The essentials: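 Luminescent readout of luciferin formed from 25 uM Luciferin-PPXE (KM level) by 20 nM CYP3A4 in 200 mM KPO4, with 60 min NADPH-driven reaction at room temperature after 10 min compound exposure. Ketoconazole (57 uM) defined 100% inhibition.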

Each structure is given as a SMILES string. Values joined by “and” are separate entries in the source; they are usually repeats but may differ in a detail not shown here. Equal entries are not always repeated. Inconclusive results are not listed. More than one record can exist for a structure, and the calls need not agree. Active and inactive are the calls of the source. Unless noted, the call rests on the fitted dose curve; in most records, active means well fitted curve in the direction sought with a large enough effect; inconclusive means small, poorly fitted or top-dose-only effect, or another doubt; inactive means no such curve, though single readings can be large; an effect the other way counts as inactive or inconclusive.

Muscarinic acetylcholine receptor M1 (Rattus norvegicus), sequence (P08482 whole entry, looked up): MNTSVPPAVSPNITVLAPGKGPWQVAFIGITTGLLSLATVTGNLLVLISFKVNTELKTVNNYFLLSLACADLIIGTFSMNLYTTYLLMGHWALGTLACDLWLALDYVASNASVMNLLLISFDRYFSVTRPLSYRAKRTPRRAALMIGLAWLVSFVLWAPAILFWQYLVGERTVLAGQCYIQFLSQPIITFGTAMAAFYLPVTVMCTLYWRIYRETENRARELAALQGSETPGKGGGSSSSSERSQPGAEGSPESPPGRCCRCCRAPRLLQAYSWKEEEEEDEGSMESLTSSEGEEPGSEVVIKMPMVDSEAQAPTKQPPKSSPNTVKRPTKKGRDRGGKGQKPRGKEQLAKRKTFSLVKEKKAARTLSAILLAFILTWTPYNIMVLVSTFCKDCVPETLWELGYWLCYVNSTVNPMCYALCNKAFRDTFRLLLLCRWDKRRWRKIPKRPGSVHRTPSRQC
Cytochrome P450 1A2 (Homo sapiens), sequence (P05177 whole entry, looked up): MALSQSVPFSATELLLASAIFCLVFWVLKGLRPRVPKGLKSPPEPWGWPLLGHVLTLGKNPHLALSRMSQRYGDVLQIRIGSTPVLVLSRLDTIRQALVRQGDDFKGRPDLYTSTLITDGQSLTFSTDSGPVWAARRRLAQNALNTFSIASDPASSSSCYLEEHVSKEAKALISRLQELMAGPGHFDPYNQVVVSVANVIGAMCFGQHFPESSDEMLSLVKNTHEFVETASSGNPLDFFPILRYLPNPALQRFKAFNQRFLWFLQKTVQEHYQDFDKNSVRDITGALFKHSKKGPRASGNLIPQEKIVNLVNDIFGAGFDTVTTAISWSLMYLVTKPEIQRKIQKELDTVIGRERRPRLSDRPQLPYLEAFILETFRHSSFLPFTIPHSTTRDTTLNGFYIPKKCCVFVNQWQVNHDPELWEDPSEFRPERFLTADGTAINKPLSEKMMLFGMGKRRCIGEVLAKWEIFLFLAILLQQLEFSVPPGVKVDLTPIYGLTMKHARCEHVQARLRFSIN
Glucocorticoid receptor (Homo sapiens), sequence (P04150 whole entry, looked up, the tested form may be a part): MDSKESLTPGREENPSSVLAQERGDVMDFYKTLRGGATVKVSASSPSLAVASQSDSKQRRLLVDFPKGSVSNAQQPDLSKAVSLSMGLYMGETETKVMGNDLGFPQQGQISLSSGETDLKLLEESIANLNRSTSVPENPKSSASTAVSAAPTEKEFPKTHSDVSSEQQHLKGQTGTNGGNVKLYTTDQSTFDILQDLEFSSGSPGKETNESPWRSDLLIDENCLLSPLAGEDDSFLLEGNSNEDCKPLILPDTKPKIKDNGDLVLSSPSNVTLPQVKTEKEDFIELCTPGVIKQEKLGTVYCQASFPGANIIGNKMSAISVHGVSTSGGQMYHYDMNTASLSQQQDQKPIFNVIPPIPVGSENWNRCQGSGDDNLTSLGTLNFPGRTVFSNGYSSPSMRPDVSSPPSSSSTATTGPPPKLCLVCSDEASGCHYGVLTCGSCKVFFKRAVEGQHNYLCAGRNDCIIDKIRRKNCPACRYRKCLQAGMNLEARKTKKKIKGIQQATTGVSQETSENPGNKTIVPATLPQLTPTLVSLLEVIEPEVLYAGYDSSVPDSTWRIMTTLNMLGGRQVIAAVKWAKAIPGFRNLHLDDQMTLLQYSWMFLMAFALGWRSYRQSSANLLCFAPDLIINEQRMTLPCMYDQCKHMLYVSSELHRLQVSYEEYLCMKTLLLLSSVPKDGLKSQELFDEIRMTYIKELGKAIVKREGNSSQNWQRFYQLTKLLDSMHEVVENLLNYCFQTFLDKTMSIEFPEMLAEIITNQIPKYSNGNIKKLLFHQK
3',5'-cyclic-AMP phosphodiesterase 4B (Homo sapiens), sequence (Q07343 whole entry, looked up): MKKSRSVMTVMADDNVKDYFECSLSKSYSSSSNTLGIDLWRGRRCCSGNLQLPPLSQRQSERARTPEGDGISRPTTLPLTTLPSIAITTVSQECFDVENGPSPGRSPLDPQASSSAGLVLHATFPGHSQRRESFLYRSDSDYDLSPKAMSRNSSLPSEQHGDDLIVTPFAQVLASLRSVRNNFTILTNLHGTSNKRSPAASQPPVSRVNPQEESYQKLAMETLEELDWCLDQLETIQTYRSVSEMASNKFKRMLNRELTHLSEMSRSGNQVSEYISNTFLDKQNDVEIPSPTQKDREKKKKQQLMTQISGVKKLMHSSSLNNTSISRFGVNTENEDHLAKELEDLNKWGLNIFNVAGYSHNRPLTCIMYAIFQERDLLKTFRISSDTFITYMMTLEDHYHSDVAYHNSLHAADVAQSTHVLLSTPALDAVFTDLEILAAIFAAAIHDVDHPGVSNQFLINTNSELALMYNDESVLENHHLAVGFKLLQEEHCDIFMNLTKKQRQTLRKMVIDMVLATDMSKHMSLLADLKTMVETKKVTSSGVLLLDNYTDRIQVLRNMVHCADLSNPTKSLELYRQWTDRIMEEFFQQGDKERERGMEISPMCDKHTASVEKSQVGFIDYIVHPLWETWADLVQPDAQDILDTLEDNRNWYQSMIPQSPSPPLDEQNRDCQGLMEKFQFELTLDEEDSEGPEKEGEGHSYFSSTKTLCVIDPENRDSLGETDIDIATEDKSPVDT
Pyruvate kinase (Leishmania mexicana), sequence (Q27686 2-499 E452W): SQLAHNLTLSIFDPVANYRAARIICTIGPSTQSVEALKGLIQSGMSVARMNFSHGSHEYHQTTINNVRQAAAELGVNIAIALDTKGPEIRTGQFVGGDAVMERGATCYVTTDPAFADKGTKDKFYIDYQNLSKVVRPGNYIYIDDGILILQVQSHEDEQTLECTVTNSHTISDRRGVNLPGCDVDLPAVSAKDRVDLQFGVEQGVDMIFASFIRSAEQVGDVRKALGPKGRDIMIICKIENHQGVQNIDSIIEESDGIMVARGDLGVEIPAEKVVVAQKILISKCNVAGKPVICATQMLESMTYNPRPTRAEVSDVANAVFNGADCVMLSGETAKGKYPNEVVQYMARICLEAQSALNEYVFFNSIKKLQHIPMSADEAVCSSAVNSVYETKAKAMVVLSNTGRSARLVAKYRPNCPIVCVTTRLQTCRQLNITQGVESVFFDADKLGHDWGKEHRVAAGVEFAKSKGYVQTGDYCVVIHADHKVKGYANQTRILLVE
Cytochrome P450 3A4 (Homo sapiens), sequence (P08684 whole entry, looked up): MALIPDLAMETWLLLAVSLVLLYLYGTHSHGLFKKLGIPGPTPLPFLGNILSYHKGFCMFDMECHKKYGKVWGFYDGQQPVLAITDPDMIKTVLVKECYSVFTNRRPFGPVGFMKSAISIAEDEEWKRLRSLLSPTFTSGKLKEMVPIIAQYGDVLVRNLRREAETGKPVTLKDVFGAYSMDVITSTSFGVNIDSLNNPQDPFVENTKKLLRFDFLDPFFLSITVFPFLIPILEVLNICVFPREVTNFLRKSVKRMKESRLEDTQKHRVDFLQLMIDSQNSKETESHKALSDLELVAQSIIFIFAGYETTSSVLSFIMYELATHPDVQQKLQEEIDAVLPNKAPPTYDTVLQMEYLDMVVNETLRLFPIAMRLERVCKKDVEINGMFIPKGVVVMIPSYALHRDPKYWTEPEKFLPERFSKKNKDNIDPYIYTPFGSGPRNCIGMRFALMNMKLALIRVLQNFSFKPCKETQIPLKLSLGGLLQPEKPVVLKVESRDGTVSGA
Ubiquitin carboxyl-terminal hydrolase 1 (Homo sapiens), sequence (O94782 whole entry, looked up): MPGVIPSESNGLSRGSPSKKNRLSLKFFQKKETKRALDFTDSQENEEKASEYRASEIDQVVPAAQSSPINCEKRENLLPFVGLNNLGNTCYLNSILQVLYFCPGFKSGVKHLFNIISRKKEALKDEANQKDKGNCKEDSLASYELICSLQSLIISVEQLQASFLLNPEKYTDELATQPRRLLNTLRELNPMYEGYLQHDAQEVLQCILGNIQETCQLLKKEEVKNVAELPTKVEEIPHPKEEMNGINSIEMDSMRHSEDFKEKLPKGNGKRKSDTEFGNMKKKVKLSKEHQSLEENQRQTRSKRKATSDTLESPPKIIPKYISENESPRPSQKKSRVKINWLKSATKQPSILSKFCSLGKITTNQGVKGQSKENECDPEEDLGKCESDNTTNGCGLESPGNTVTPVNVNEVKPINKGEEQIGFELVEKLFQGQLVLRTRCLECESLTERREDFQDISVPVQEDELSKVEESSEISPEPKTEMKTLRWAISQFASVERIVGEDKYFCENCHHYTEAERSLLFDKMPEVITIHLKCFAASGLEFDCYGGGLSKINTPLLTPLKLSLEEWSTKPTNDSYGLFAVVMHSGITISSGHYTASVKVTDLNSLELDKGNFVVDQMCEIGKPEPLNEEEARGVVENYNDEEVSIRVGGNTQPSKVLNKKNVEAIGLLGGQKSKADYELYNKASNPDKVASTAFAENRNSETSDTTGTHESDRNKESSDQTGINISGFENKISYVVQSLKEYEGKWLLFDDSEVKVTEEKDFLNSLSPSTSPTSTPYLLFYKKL

In the case of `C=CCN1CCC2(C)c3cc(O)ccc3C[C@H]1[C@H]2C`, the Potency result in [1] is “inactive and 31.6 µM (active)”; in [2], > 46 µM (inactive); in [6], 7.94 µM (active) and 631 nM (active); in [9], 14.1 µM (active); in [10], 17.8 µM (active) and 15.8 µM (active). Moreover, the molecule was classed as inactive in assay [3], in [5], in assay [8], in assay [11], in assay [12] and in assay [13]. The result in assay [14] and in assay [15] was inactive. In addition, the Potency result (in [4]; in [7]; in assay [16]; in assay [17]; with Furin (Homo sapiens); in [18]) was “inactive” throughout.

Take `CN1CCc2cc3c(cc2C1C1OC(=O)c2c1ccc1c2OCO1)OCO3` (stereo not drawn): the Potency result in assay [19] and in [17] was “inactive” throughout.

On to `CC1CCCC(=O)CCC/C=C/c2cc(O)cc(O)c2C(=O)O1` (stereo not drawn), for which the Potency result in assay [19] and in assay [16] was “inactive” each time.
